The test in a line: TERT promoter activity modulators, primary screen, cell-based, luciferase reporter, human (AID 1259240). The note with it: A2780 TERT promoter luciferase reporter, 16 h; at 20 µM, fold versus average of vehicle-only wells.

Molecules are shown by their SMILES. A number with no mark means an inactive call. Activity calls are given as the source filed them. No stated cut-off is given here; in the data, active means fold change mostly below about -2 (no sharp cut-off); inactive means mostly above about -1.8.

With `CCOC(=O)c1oc2ccc(S(=O)(=O)n3nc(-c4ccc(OC)cc4OC)cc3N)cc2c1C`, the fold change is -1.57.
Regarding `CC1CC(C)CN(C(=O)C2CCC(CNS(=O)(=O)c3cccc4nsnc34)CC2)C1` (stereo not given), the fold change is -1.1.
Next, `CCCCCNC(=O)c1ccc(NC2=NC3CS(=O)(=O)CC3S2)cc1` (stereo not given): 1.22; `Cc1csc(NC(=O)C2=CCN(S(=O)(=O)c3ccccc3)CC2)n1`: 1.13; `CC(C)CNC(=O)CSc1nc(-c2cccs2)cc(C(F)(F)F)n1`: -2.24 (active).
Next, `CCCCNS(=O)(=O)c1ccc(C)c(-c2nnc3c4ccccc4c(C)nn23)c1`: -1.28; `CN(C)S(=O)(=O)c1cccc(-c2cn3cccnc3n2)c1`: -2.07 (active).
With `FC(F)(F)c1cccc(N2CCN(c3ccc4nncn4n3)CC2)c1`, the fold change was -1.15.
With `CC1CCCC(NS(=O)(=O)c2cccc3cccnc23)C1C` (stereo not given) the figure was -3.72 (active); with `NC(=O)c1ccccc1NC(=O)c1cc(-c2ccc(Br)s2)nc2ccccc12`, -2.57 (active); with `CCc1ccc2nc(Nc3nccc(C)n3)nc(C)c2c1`, 1.83.
Next, `Cc1cc(C)cc(N(CC(=O)NCc2cccs2)S(=O)(=O)c2c(C)[nH]c(=O)[nH]c2=O)c1`: -2.11 (active); `CCOc1ccc(OCC)c(NC(=O)C2CCCN(S(=O)(=O)c3cnc[nH]3)C2)c1` (stereo not given): 1.05.
Next, `CC1CCCC(NC(=O)CC(C)(C)CC2=NS(=O)(=O)c3ccccc3N2)C1C` (stereo not given): 1.01; `Cc1ccc(SCc2nc3sccn3c2Br)cc1`: -1.17.
Take `C=CCOc1ccc(-c2nc3s/c(=C\c4ccc(OC(C)=O)c(OC)c4)c(=O)n3n2)cc1`: the fold change was 1.33.
Next, `CCOC(=O)C1=C(CS(=O)(=O)c2ccccc2)NC(=O)NC1c1ccccc1` (stereo not given): 1.91; `COc1ccccc1Nc1nc(N)nc(CSc2ncccn2)n1`: -1.15; `CCN1CCN(CCNc2cc(C)nc3c(-c4ccc(OC)c(OC)c4)c(C)nn23)CC1`: -1.31.
Next, `COc1ccc(CCNc2ccc3nnc(C)n3n2)c(OC)c1`: -1.29.
With `O=C1c2ccccc2-c2onc3c(N4CCCC4)cc(NCCN4CCCC4)c1c23` the figure was -1.05; with `COc1cc(OC)c(NC(=O)Nc2cc3sccc3n2C)cc1Cl`, 1.13; with `Cc1nc(SCC(=O)Nc2cc(C)on2)c2c(=O)n(C)c(=O)n(C)c2n1`, -1.1.
With `Cc1cc(NC(=O)CSc2nnc(Cc3cc(=O)[nH]c(=O)[nH]3)n2-c2ccc(Cl)cc2)no1`, the fold change is -1.22.
As to `CCn1ncc(CNC(=O)c2cnn3c(C(F)F)cc(-c4ccc(C)cc4)nc23)c1C`, the fold change is 1.02.
For the compound `O=C(CN1C(=O)COc2ccc(S(=O)(=O)N3CCOCC3)cc21)NCc1ccc2c(c1)OCO2`, the fold change was 1.18.
With `Cc1cc(C)cc(N2CN=c3s/c(=C4\C(=O)Nc5ccccc54)c(=O)n3C2)c1` the figure was -1.15; with `O=C(Nc1ccc(C(F)(F)F)cc1)C1CCCN1S(=O)(=O)c1cccc2nsnc12` (stereo not given), -1.19.
Next, `CCOC(=O)c1[nH]c2ccc(F)cc2c1N`: -1.48; `CN(CC(=O)NC1CCCc2ccccc21)S(=O)(=O)c1ccc2c(c1)CCC(=O)N2` (stereo not given): 1.18.
Next, `O=C(CCN1C(=O)c2ccccc2S1(=O)=O)Nc1cccc(Br)c1`: 1.01; `OC(c1ccccc1)c1nn(CN2CCOCC2)c(=S)n1-c1ccccc1` (stereo not given): -3.71 (active).
Take `O=C(Cn1ncc2c3ccccc3n(Cc3ccccc3)c2c1=O)N1CCOCC1`: the fold change was -1.17.
Regarding `Cc1cccc(-c2c3c(=O)n(C)c(=O)n(C)c3c3c(C)nc4ccccc4n23)c1`, the fold change was 1.21.
Next, `CSc1ccc(-c2nc3sccn3c2Nc2ccccc2)cc1`: -1.05; `CN(C(=O)c1ccc2c(=O)n3c(nc2c1)CCCCC3)c1ccc(F)cc1`: -1.12; `CN(C)CCN1C(=O)C(=O)/C(=C(\O)c2ccc(F)cc2)C12C(=O)N(C)c1ccccc12` (stereo not given): -1.34.
With `CCOc1ccc2c(c1)CN(c1ccc(Cl)cc1)CO2` the figure was -1.19; with `COc1ccccc1-c1c(C)nn2c(N3CCOCC3)cc(C)nc12`, 1.18; with `NC(=O)C1CCN(C(=O)CN2C(=O)COc3ccc(S(=O)(=O)N4CCCC4)cc32)CC1`, 1.05.
As to `CCOC(=O)C1CCN(c2c(Nc3ccc4c(c3)OCCO4)c(=O)c2=O)CC1`, the fold change is -1.02.
Regarding `O=C(O)CN1C(=O)/C(=C\c2cn(Cc3ccc(F)cc3)c3ccccc23)SC1=S`, the fold change was -1.28.
Next, `CCOC(=O)N1CCC(Nc2c(N(C)C3CCCCC3)c(=O)c2=O)CC1`: 1.05; `CN1C(=O)/C(=C/c2cn(CC(=O)N3CCCc4ccccc43)c3ccccc23)c2ccccc21`: 1.47; `CCCCN(CC)CCNS(=O)(=O)c1cccc2cccnc12`: -1.21.
Next, `CCCc1nc2ccccc2c2nc(N)nn12`: -2.02 (active).
With `COc1ccc2cc(S(=O)(=O)c3ccc(Cl)cc3)c(=O)oc2c1` the figure was -2.33 (active).
With `Cc1sc2nc3ccc(N4CCCC4)nn3c(=O)c2c1C`, the fold change is -1.02.
With `Cc1ccc(-c2cc(C(F)F)n3ncc(C(=O)N4CCC(C)CC4)c3n2)cc1` the figure was 1.16.
With `CCc1ccc2[nH]cc(S(=O)(=O)c3ccc(F)cc3)c(=O)c2c1` the figure was -1.48; with `CCc1cc(C)cc(OCC(O)Cn2cnc3ccccc32)c1` (stereo not given), -1.77; with `CCOC(=O)N1CCN(c2c(NC3CCCC(C)C3C)c(=O)c2=O)CC1` (stereo not given), 1.1.
With `O=C(Nc1ccc2snnc2c1)Nc1ccccc1Cl` the figure was -1.86.
On to `O=C(C1CCCN1S(=O)(=O)c1cccc2nsnc12)N1CCN(c2ccccn2)CC1` (stereo not given), for which the fold change was -1.3.
Next, `CCCCN1C(=O)/C(=c2\sc3nc(-c4cc(OC)c(OC)c(OC)c4)nn3c2=O)c2ccccc21`: -1.17.
For the compound `COCCn1cc(/C=C2/C(=O)Nc3ccccc32)c2ccccc21`, the fold change is 1.23.
With `O=C(Cn1c(=O)oc2cc(S(=O)(=O)NC3CCCC3)ccc21)NC1CCCCCCC1`, the fold change is 1.01.
Regarding `O=C(Cc1ccc(NC2=NC3CS(=O)(=O)CC3S2)cc1)N1CCc2ccccc2C1` (stereo not given), the fold change is 1.1.
With `Cc1noc(C(=O)NCC(C)C)c1Cl` the figure was -1.74; with `O=C(CC1(O)C(=O)Nc2ccc(Br)cc21)c1cccs1` (stereo not given), -6.1 (active).
